{
  "source": "paper PMC11006913",
  "test_in_all_cases": "PBM; 200 nM protein, PBS",
  "settings_in_all_cases": "dsDNA, one strand shown",
  "key": {"ALX3": {"molecular_target": "ALX3 (Homo sapiens, UniProt O95076 139-225)", "sequence (O95076 139-225)": "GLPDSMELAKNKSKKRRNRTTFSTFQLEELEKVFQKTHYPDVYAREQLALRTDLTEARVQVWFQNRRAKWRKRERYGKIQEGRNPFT"}, "PROP1 [1]": {"molecular_target": "PROP1 (Homo sapiens, UniProt O75360 56-141)", "sequence (O75360 56-141)": "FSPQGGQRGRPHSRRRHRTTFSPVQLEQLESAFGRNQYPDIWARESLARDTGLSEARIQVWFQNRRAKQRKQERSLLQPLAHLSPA"}, "PROP1 [2]": {"molecular_target": "PROP1 (Homo sapiens, UniProt O75360 56-141, R99H)", "sequence (O75360 56-141 R99H)": "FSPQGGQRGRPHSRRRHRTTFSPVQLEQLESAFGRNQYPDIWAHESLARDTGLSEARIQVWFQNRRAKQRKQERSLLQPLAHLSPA"}, "PROP1 [3]": {"molecular_target": "PROP1 (Homo sapiens, UniProt O75360 56-141, F88S)", "sequence (O75360 56-141 F88S)": "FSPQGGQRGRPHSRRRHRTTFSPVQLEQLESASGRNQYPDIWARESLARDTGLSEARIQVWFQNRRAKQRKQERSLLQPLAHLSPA"}, "NKX2-4": {"molecular_target": "T1, NKX2-4 (Homo sapiens, UniProt Q9H2Z4 175-261, R246Q)", "T1 sequence": "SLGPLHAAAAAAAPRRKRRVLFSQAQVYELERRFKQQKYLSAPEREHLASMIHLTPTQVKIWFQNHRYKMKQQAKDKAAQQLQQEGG"}, "PAX4": {"molecular_target": "T2, PAX4 (Homo sapiens, UniProt O43316 9-242, F177Y)", "T2 sequence": "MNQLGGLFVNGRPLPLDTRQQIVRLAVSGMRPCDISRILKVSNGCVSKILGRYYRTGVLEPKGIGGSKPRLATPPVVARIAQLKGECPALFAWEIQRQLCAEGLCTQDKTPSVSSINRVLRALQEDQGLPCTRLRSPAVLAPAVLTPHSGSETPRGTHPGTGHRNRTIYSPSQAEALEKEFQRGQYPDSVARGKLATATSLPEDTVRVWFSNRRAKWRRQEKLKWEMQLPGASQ"}},
  "data": [
    {"sequence": "TGAGATAA", "values": [
      {"measurement": "binding signal", "setting": "ALX3", "value": "9.8 upbm affinity estimate (log intensity, higher = more binding, comparable within an allelic series)"}
    ]},
    {"sequence": "AATTCCGA", "values": [
      {"measurement": "binding signal", "setting": "PROP1 [1]", "value": "8.08 upbm affinity estimate (log intensity, higher = more binding, comparable within an allelic series)"},
      {"measurement": "binding signal", "setting": "PROP1 [2]", "value": "7.85 upbm affinity estimate (log intensity, higher = more binding, comparable within an allelic series)"}
    ]},
    {"sequence": "GCCTGCGA", "values": [
      {"measurement": "binding signal", "setting": "PROP1 [1]", "value": "6.74 upbm affinity estimate (log intensity, higher = more binding, comparable within an allelic series)"},
      {"measurement": "binding signal", "setting": "PROP1 [2]", "value": "6.64 upbm affinity estimate (log intensity, higher = more binding, comparable within an allelic series)"},
      {"measurement": "binding signal", "setting": "PROP1 [3]", "value": "6.59 upbm affinity estimate (log intensity, higher = more binding, comparable within an allelic series)"}
    ]},
    {"sequence": "AACAAGTG", "values": [
      {"measurement": "binding signal", "setting": "NKX2-4", "value": "12.9 upbm affinity estimate (log intensity, higher = more binding, comparable within an allelic series)"}
    ]},
    {"sequence": "ATCATATA", "values": [
      {"measurement": "binding signal", "setting": "PAX4", "value": "10.6 upbm affinity estimate (log intensity, higher = more binding, comparable within an allelic series)"}
    ]},
    {"sequence": "TAAAAGTA", "values": [
      {"measurement": "binding signal", "setting": "ALX3", "value": "9.06 upbm affinity estimate (log intensity, higher = more binding, comparable within an allelic series)"}
    ]},
    {"sequence": "ATAACATA", "values": [
      {"measurement": "binding signal", "setting": "ALX3", "value": "9.54 upbm affinity estimate (log intensity, higher = more binding, comparable within an allelic series)"}
    ]},
    {"sequence": "ATTGTCTC", "values": [
      {"measurement": "binding signal", "setting": "PROP1 [1]", "value": "7.7 upbm affinity estimate (log intensity, higher = more binding, comparable within an allelic series)"}
    ]},
    {"sequence": "GTAATAAC", "values": [
      {"measurement": "binding signal", "setting": "ALX3", "value": "10.7 upbm affinity estimate (log intensity, higher = more binding, comparable within an allelic series)"}
    ]},
    {"sequence": "GACGACAA", "values": [
      {"measurement": "binding signal", "setting": "PROP1 [1]", "value": "7.4 upbm affinity estimate (log intensity, higher = more binding, comparable within an allelic series)"}
    ]},
    {"sequence": "ATTTCCTA", "values": [
      {"measurement": "binding signal", "setting": "PROP1 [1]", "value": "7.97 upbm affinity estimate (log intensity, higher = more binding, comparable within an allelic series)"}
    ]},
    {"sequence": "GCTCCTCC", "values": [
      {"measurement": "binding signal", "setting": "PROP1 [1]", "value": "6.62 upbm affinity estimate (log intensity, higher = more binding, comparable within an allelic series)"},
      {"measurement": "binding signal", "setting": "PROP1 [2]", "value": "6.55 upbm affinity estimate (log intensity, higher = more binding, comparable within an allelic series)"},
      {"measurement": "binding signal", "setting": "PROP1 [3]", "value": "6.45 upbm affinity estimate (log intensity, higher = more binding, comparable within an allelic series)"}
    ]},
    {"sequence": "AGCCTGGC", "values": [
      {"measurement": "binding signal", "setting": "PROP1 [1]", "value": "6.55 upbm affinity estimate (log intensity, higher = more binding, comparable within an allelic series)"},
      {"measurement": "binding signal", "setting": "PROP1 [2]", "value": "6.87 upbm affinity estimate (log intensity, higher = more binding, comparable within an allelic series)"},
      {"measurement": "binding signal", "setting": "PROP1 [3]", "value": "6.67 upbm affinity estimate (log intensity, higher = more binding, comparable within an allelic series)"}
    ]},
    {"sequence": "GACATTAC", "values": [
      {"measurement": "binding signal", "setting": "PROP1 [1]", "value": "8.23 upbm affinity estimate (log intensity, higher = more binding, comparable within an allelic series)"},
      {"measurement": "binding signal", "setting": "PROP1 [2]", "value": "7.84 upbm affinity estimate (log intensity, higher = more binding, comparable within an allelic series)"},
      {"measurement": "binding signal", "setting": "PROP1 [3]", "value": "7.27 upbm affinity estimate (log intensity, higher = more binding, comparable within an allelic series)"}
    ]},
    {"sequence": "CGGCTCCA", "values": [
      {"measurement": "binding signal", "setting": "PROP1 [1]", "value": "6.66 upbm affinity estimate (log intensity, higher = more binding, comparable within an allelic series)"},
      {"measurement": "binding signal", "setting": "PROP1 [2]", "value": "6.76 upbm affinity estimate (log intensity, higher = more binding, comparable within an allelic series)"},
      {"measurement": "binding signal", "setting": "PROP1 [3]", "value": "6.74 upbm affinity estimate (log intensity, higher = more binding, comparable within an allelic series)"}
    ]},
    {"sequence": "CTTGGGTC", "values": [
      {"measurement": "binding signal", "setting": "PROP1 [1]", "value": "6.81 upbm affinity estimate (log intensity, higher = more binding, comparable within an allelic series)"},
      {"measurement": "binding signal", "setting": "PROP1 [2]", "value": "6.75 upbm affinity estimate (log intensity, higher = more binding, comparable within an allelic series)"},
      {"measurement": "binding signal", "setting": "PROP1 [3]", "value": "6.83 upbm affinity estimate (log intensity, higher = more binding, comparable within an allelic series)"}
    ]},
    {"sequence": "AGTCTGCG", "values": [
      {"measurement": "binding signal", "setting": "PROP1 [1]", "value": "6.67 upbm affinity estimate (log intensity, higher = more binding, comparable within an allelic series)"},
      {"measurement": "binding signal", "setting": "PROP1 [2]", "value": "6.73 upbm affinity estimate (log intensity, higher = more binding, comparable within an allelic series)"},
      {"measurement": "binding signal", "setting": "PROP1 [3]", "value": "6.68 upbm affinity estimate (log intensity, higher = more binding, comparable within an allelic series)"}
    ]},
    {"sequence": "ATTACTAA", "values": [
      {"measurement": "binding signal", "setting": "PROP1 [1]", "value": "9.85 upbm affinity estimate (log intensity, higher = more binding, comparable within an allelic series)"},
      {"measurement": "binding signal", "setting": "PROP1 [2]", "value": "9.4 upbm affinity estimate (log intensity, higher = more binding, comparable within an allelic series)"},
      {"measurement": "binding signal", "setting": "PROP1 [3]", "value": "7.62 upbm affinity estimate (log intensity, higher = more binding, comparable within an allelic series)"}
    ]},
    {"sequence": "CCGACCGG", "values": [
      {"measurement": "binding signal", "setting": "PROP1 [1]", "value": "6.54 upbm affinity estimate (log intensity, higher = more binding, comparable within an allelic series)"},
      {"measurement": "binding signal", "setting": "PROP1 [2]", "value": "6.6 upbm affinity estimate (log intensity, higher = more binding, comparable within an allelic series)"},
      {"measurement": "binding signal", "setting": "PROP1 [3]", "value": "6.35 upbm affinity estimate (log intensity, higher = more binding, comparable within an allelic series)"}
    ]},
    {"sequence": "GGAACGCC", "values": [
      {"measurement": "binding signal", "setting": "PROP1 [1]", "value": "6.7 upbm affinity estimate (log intensity, higher = more binding, comparable within an allelic series)"},
      {"measurement": "binding signal", "setting": "PROP1 [2]", "value": "6.87 upbm affinity estimate (log intensity, higher = more binding, comparable within an allelic series)"},
      {"measurement": "binding signal", "setting": "PROP1 [3]", "value": "6.68 upbm affinity estimate (log intensity, higher = more binding, comparable within an allelic series)"}
    ]},
    {"sequence": "ACCGAGAG", "values": [
      {"measurement": "binding signal", "setting": "PROP1 [1]", "value": "6.71 upbm affinity estimate (log intensity, higher = more binding, comparable within an allelic series)"},
      {"measurement": "binding signal", "setting": "PROP1 [2]", "value": "6.74 upbm affinity estimate (log intensity, higher = more binding, comparable within an allelic series)"},
      {"measurement": "binding signal", "setting": "PROP1 [3]", "value": "6.73 upbm affinity estimate (log intensity, higher = more binding, comparable within an allelic series)"}
    ]},
    {"sequence": "CCCGCGCA", "values": [
      {"measurement": "binding signal", "setting": "PROP1 [1]", "value": "6.78 upbm affinity estimate (log intensity, higher = more binding, comparable within an allelic series)"},
      {"measurement": "binding signal", "setting": "PROP1 [2]", "value": "6.9 upbm affinity estimate (log intensity, higher = more binding, comparable within an allelic series)"},
      {"measurement": "binding signal", "setting": "PROP1 [3]", "value": "6.76 upbm affinity estimate (log intensity, higher = more binding, comparable within an allelic series)"}
    ]},
    {"sequence": "GGCTGACC", "values": [
      {"measurement": "binding signal", "setting": "PROP1 [1]", "value": "6.72 upbm affinity estimate (log intensity, higher = more binding, comparable within an allelic series)"},
      {"measurement": "binding signal", "setting": "PROP1 [2]", "value": "6.74 upbm affinity estimate (log intensity, higher = more binding, comparable within an allelic series)"},
      {"measurement": "binding signal", "setting": "PROP1 [3]", "value": "6.56 upbm affinity estimate (log intensity, higher = more binding, comparable within an allelic series)"}
    ]},
    {"sequence": "CCTTCGGC", "values": [
      {"measurement": "binding signal", "setting": "PROP1 [1]", "value": "6.66 upbm affinity estimate (log intensity, higher = more binding, comparable within an allelic series)"},
      {"measurement": "binding signal", "setting": "PROP1 [2]", "value": "6.64 upbm affinity estimate (log intensity, higher = more binding, comparable within an allelic series)"},
      {"measurement": "binding signal", "setting": "PROP1 [3]", "value": "6.53 upbm affinity estimate (log intensity, higher = more binding, comparable within an allelic series)"}
    ]},
    {"sequence": "GGGTCGGA", "values": [
      {"measurement": "binding signal", "setting": "PROP1 [1]", "value": "6.69 upbm affinity estimate (log intensity, higher = more binding, comparable within an allelic series)"},
      {"measurement": "binding signal", "setting": "PROP1 [2]", "value": "6.78 upbm affinity estimate (log intensity, higher = more binding, comparable within an allelic series)"},
      {"measurement": "binding signal", "setting": "PROP1 [3]", "value": "6.58 upbm affinity estimate (log intensity, higher = more binding, comparable within an allelic series)"}
    ]},
    {"sequence": "AGGCTCCG", "values": [
      {"measurement": "binding signal", "setting": "PROP1 [1]", "value": "6.78 upbm affinity estimate (log intensity, higher = more binding, comparable within an allelic series)"},
      {"measurement": "binding signal", "setting": "PROP1 [2]", "value": "6.73 upbm affinity estimate (log intensity, higher = more binding, comparable within an allelic series)"},
      {"measurement": "binding signal", "setting": "PROP1 [3]", "value": "6.8 upbm affinity estimate (log intensity, higher = more binding, comparable within an allelic series)"}
    ]},
    {"sequence": "ACGGTAGG", "values": [
      {"measurement": "binding signal", "setting": "PROP1 [1]", "value": "6.51 upbm affinity estimate (log intensity, higher = more binding, comparable within an allelic series)"},
      {"measurement": "binding signal", "setting": "PROP1 [2]", "value": "6.62 upbm affinity estimate (log intensity, higher = more binding, comparable within an allelic series)"},
      {"measurement": "binding signal", "setting": "PROP1 [3]", "value": "6.62 upbm affinity estimate (log intensity, higher = more binding, comparable within an allelic series)"}
    ]}
  ]
}
